# Inconclusive results are not listed. Activity calls are given as the source filed them. The calls were made as follows: active = hit-call score of the fitted dose curve at least 0.9, where 1 is the maximum; inconclusive = response in the unintended direction; inactive = score below 0.9.
# Target: human Serotonin, 5-Hydroxytryptamine Receptor 7 (5HT7), HTR7 (gene 3363) (UniProt P34969)
# Assay: NVS_GPCR_h5HT7: NovaScreen (NVS) G Protein-Coupled Receptor Assay for human Serotonin, 5-Hydroxytryptamine Receptor 7 (5HT7) (AID 2283255);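 also: hits reduce specific radioligand binding relative to DMSO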
# Summary of the method: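 Radioligand displacement on membranes from CHO cells expressing human 5HT7, 1 h incubation, filter-based scintillation counting. Primary screen used a single 25 uM concentration in duplicate; actives were followed up in concentration series.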
# human Serotonin, 5-Hydroxytryptamine Receptor 7 (5HT7), HTR7 (gene 3363), sequence (P34969 whole entry, looked up): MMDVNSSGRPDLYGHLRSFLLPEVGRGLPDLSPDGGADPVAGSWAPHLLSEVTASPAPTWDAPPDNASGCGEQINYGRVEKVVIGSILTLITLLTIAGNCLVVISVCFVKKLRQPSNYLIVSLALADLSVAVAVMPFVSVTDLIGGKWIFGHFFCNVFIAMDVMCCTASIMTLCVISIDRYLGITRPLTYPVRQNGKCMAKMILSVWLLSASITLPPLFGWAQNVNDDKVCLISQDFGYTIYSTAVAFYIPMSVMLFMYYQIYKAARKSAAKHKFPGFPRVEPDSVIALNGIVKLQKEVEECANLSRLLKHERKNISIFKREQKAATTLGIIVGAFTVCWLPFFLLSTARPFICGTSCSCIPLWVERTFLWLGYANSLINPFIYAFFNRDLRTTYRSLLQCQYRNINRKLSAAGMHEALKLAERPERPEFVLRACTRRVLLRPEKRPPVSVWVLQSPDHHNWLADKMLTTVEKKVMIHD
SMILES,AC50,outcome
O=C(OCCOCCOC(=O)c1ccccc1)c1ccccc1,8.96 µM (active),–
O=C(O)Cc1cc(I)c(Oc2cc(I)c(O)c(I)c2)c(I)c1,5.26 µM (active),–
CC#C[C@]1(O)CC[C@H]2[C@@H]3CCC4=CC(=O)CCC4=C3[C@@H](c3ccc(N(C)C)cc3)C[C@@]21C,23.7 µM (active),–
NC(=O)N1C(=O)C(C(=O)c2cc(Cl)cs2)c2cc(F)c(Cl)cc21 (centres undefined),–,inactive
CCCOc1sc(C(=O)N2CCC(c3cc(CN)ccc3F)CC2)c(C)c1Br,5.09 µM (active),–
CCC(=C(c1ccc(O)cc1)c1ccc(OCCN(C)C)cc1)c1ccccc1,5.49 µM (active),–
Oc1cccc(O)c1,–,inactive
NC(=O)N(O)[C@@H]1C=C[C@H](Oc2cccc(Oc3ccc(F)cc3)c2)C1,12.8 µM (active),–
CCN(CC)CCNc1ccc(CNC=O)c2sc3ccc(OC)cc3c(=O)c12,–,inactive
CN1CCN(c2ccccc2/C=C2\SCCN(c3ccc(Cl)c(Cl)c3)C2=O)CC1,0.0142 µM (active),–
CCCCCCCCCCCCc1ccccc1S(=O)(=O)O,7.69 µM (active),–
CC[C@H](c1ccc(O)cc1)[C@@H](CC)c1ccc(O)cc1,–,inactive
O=[N+]([O-])c1ccc(O)cc1,–,inactive
Cc1oc(-c2ccccc2)nc1CCOc1ccc(C[C@H](Nc2ccccc2C(=O)c2ccccc2)C(=O)O)cc1,–,inactive
CC(=O)NC1(c2cccc(F)c2)CCN(CC[C@@]2(c3ccc(Cl)c(Cl)c3)CN(c3ccccc3)C(=O)CO2)CC1,20.8 µM (active),–

# Target: human Adenosine A2a Receptor (AdoRA2a), ADORA2A (gene 135) (UniProt P29274)
# Assay: NVS_GPCR_hAdoRA2a: NovaScreen (NVS) G Protein-Coupled Receptor Assay for human Adenosine A2a Receptor (AdoRA2a) (AID 2283256)
# Summary of the method: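 Cell-free radioligand binding on membranes from HEK293 expressing the receptor; competitive displacement read 1.5 h after dosing by filter-based scintillation counting. Primary screen in duplicate at 25 uM; actives followed in concentration series, with DMSO as baseline.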
# human Adenosine A2a Receptor (AdoRA2a), ADORA2A (gene 135), sequence (P29274 whole entry, looked up): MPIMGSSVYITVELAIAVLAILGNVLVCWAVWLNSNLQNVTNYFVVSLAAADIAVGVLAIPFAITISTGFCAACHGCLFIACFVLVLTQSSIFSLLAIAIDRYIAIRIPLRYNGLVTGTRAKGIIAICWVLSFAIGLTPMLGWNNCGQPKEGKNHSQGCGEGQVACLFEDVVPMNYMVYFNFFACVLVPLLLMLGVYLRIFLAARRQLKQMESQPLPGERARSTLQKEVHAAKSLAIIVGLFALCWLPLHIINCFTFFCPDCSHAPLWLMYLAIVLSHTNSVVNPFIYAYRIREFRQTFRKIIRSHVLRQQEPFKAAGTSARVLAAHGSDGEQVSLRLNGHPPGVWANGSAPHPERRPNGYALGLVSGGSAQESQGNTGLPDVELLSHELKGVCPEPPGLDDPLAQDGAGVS
SMILES,outcome,AC50
CC#C[C@]1(O)CC[C@H]2[C@@H]3CCC4=CC(=O)CCC4=C3[C@@H](c3ccc(N(C)C)cc3)C[C@@]21C,inactive,–
NC(=O)N1C(=O)C(C(=O)c2cc(Cl)cs2)c2cc(F)c(Cl)cc21 (centres undefined),–,19.7 µM (active)
CCC(=C(c1ccc(O)cc1)c1ccc(OCCN(C)C)cc1)c1ccccc1,–,3.08 µM (active)
CCN(CC)CCNc1ccc(CNC=O)c2sc3ccc(OC)cc3c(=O)c12,–,5.28 µM (active)
CC(C)(C)c1ccc(O)c(C(C)(C)C)c1,inactive,–
CCCCCCCCCCCCc1ccccc1S(=O)(=O)O,–,22.6 µM (active)
CC[C@H](c1ccc(O)cc1)[C@@H](CC)c1ccc(O)cc1,–,12.4 µM (active)
Oc1cc2ccccc2c2ccccc12,inactive,–

# Target: human Adrenergic, Alpha 2A Receptor (Adra2A), ADRA2A (gene 150) (UniProt P08913)
# Assay: NVS_GPCR_hAdra2A: NovaScreen (NVS) G Protein-Coupled Receptor Assay for human Adrenergic, Alpha 2A Receptor (Adra2A) (AID 2283257)
# Summary of the method: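 Radioligand filter-binding was run on HT29-derived membranes, cell-free, read by scintillation counting 1 h after dosing. Primary screening was in duplicate at 25 uM, with concentration series in follow-up. Loss of signal versus DMSO indicates displacement.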
# human Adrenergic, Alpha 2A Receptor (Adra2A), ADRA2A (gene 150), sequence (P08913 whole entry, looked up): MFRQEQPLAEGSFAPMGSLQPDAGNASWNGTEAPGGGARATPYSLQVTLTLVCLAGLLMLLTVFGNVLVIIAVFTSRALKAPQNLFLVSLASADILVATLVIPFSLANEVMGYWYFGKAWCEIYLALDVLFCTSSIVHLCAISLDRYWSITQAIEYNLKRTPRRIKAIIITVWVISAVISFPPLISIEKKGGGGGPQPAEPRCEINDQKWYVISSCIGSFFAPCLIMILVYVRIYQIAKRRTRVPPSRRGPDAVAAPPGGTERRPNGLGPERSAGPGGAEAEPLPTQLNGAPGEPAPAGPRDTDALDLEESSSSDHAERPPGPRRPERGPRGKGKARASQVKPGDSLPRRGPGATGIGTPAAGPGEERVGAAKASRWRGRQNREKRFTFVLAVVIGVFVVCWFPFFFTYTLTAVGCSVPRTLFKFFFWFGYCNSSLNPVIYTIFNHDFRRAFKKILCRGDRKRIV
SMILES,AC50,outcome
CCCOc1sc(C(=O)N2CCC(c3cc(CN)ccc3F)CC2)c(C)c1Br,4.12 µM (active),–
NC(=O)N(O)[C@@H]1C=C[C@H](Oc2cccc(Oc3ccc(F)cc3)c2)C1,6.62 µM (active),–
CCN(CC)CCNc1ccc(CNC=O)c2sc3ccc(OC)cc3c(=O)c12,–,inactive
CCCCCCCCCCCCc1ccccc1S(=O)(=O)O,–,inactive
CCCCCCC(=O)O,–,inactive

# Target: human Adrenergic, Beta 1 Receptor (Adrb1), ADRB1 (gene 153) (UniProt P08588)
# Assay: NVS_GPCR_hAdrb1: NovaScreen (NVS) G Protein-Coupled Receptor Assay for human Adrenergic, Beta 1 Receptor (Adrb1) (AID 2283258)
# Protocol: NVS_GPCR_hAdrb1 is a biochemical, single-readout assay that uses extracted gene-proteins from Human neuroepithelioma cells in a cell-free assay. Measurements were taken 2 hours after chemical dosing in a 96-well plate.NVS_GPCR_hAdrb1 is one of one assay component(s) measured or calculated from the NVS_GPCR_hAdrb1 assay. It is designed to make measurements of radioligand binding, a form of binding reporter, as detected with scintillation counting signals by Filter-based radiodetection technology.Data from the assay component NVS_GPCR_hAdrb1 was analyzed into 1 assay endpoint. This assay endpoint, NVS_GPCR_hAdrb1, was analyzed in the positive analysis fitting direction relative to DMSO as the negative control and baseline of activity. Using a type of binding reporter, loss-of-signal activity can be used to understand changes in the binding as they relate to the gene ADRB1. Furthermore, this assay endpoint can be referred to as a primary readout, because the performed assay has only produced 1 assay endpoint. To generalize the intended target to other relatable targets, this assay endpoint is annotated to the gpcr intended target family, where the subfamily is rhodopsin-like receptor.
# Binding assays used specific radioligands (tritiated, iodinated) with non-radioactive competitive displacement ligands in agonist or antagonist protocols (as indicated) and various reference compounds and inhibitors to titrate specific binding to receptors and transporters. Most enzyme assays (CYPs, kinases, phosphatases, proteases, HDACs) used recombinant protein and specific substrates (fluorescence mostly, some colorimetric and radioactive) and inhibitors, followed by a biochemical separation of substrate and product. All assays for the biochemical HTS were initially run in duplicate at a single concentration (10 uM for CYP450 assays and 25 uM for all others). […] Each assay was run with positive and negative controls, and concurrent controls on every plate. The follow-up (secondary) screen tested active chemical-pairs in concentration series, as well as a few additional assays not tested in the primary screen, some selected negative inactives, and several cases re-run in the concentration series for confirmatory purposes.
# human Adrenergic, Beta 1 Receptor (Adrb1), ADRB1 (gene 153), sequence (P08588 whole entry, looked up): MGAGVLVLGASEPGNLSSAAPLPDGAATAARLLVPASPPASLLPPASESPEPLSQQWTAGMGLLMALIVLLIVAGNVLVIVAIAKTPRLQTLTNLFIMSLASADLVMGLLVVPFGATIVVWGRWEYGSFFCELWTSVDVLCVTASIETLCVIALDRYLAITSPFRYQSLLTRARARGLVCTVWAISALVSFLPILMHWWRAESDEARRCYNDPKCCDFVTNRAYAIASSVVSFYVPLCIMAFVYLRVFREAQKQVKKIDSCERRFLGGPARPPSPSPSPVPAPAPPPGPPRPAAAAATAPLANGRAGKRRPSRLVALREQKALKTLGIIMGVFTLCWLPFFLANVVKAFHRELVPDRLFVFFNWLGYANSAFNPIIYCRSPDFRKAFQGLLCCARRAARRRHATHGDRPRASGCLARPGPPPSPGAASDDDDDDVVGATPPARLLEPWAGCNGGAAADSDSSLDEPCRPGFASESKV
SMILES,outcome,AC50
NC(=O)N1C(=O)C(C(=O)c2cc(Cl)cs2)c2cc(F)c(Cl)cc21 (centres undefined),inactive,–
CCCCCCCCCCCCCCCS(=O)(=O)Oc1ccccc1,inactive,–
CCCOc1sc(C(=O)N2CCC(c3cc(CN)ccc3F)CC2)c(C)c1Br,–,15.2 µM (active)
NC(=O)N(O)[C@@H]1C=C[C@H](Oc2cccc(Oc3ccc(F)cc3)c2)C1,inactive,–
CN1CCN(c2ccccc2/C=C2\SCCN(c3ccc(Cl)c(Cl)c3)C2=O)CC1,–,3.51 µM (active)
CCCCCCCCCCCCc1ccccc1S(=O)(=O)O,–,6.83 µM (active)
